# Most compounds without a hit are left out; they make up all but 2.6% or so of the library.
# p53 reactivator: restores transcriptional activity of mutant p53. Potency, µM (top dose mostly 92.2 µM), for the others: top-dose activity change, positive = activation, most hits filed as activators. AID 504706. H1299 p53-A138V BP100-luciferase reporter, luminescence, 24 h. actives 0.063% (n = 320,000); active = well fitted activation curve with a large enough effect; inconclusive = small, poorly fitted or top-dose-only effect; inactive = no such curve, though single readings can be large or run the other way; note: potency is the fitted concentration of half-maximal effect; % of control where 0% means no effect; nearly all actives have a fitted effect of over 45% in size
#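 H1299 (p53-null), stable ts p53-A138V + BP100-Luc; 1000 cells/well, Opti-MEM/10% FBS; cpd 4 pt, 1:5; 24 h, 37 deg C, 5% CO2; detection reagent 10 min RT; luminescence.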
# TRPV1 agonist: human TRPV1 agonism; Q8NER1; activation, % at 8.33 µM; TRPV1-expressing cells, Fluo-8 calcium influx, agonist mode; actives 0.19% (n = 320,000); AID 540275; in the data active = activation above about 80%; inconclusive = between about 30% and that limit; note: 0% is about no effect
# Target sequence (Q8NER1 whole entry, looked up): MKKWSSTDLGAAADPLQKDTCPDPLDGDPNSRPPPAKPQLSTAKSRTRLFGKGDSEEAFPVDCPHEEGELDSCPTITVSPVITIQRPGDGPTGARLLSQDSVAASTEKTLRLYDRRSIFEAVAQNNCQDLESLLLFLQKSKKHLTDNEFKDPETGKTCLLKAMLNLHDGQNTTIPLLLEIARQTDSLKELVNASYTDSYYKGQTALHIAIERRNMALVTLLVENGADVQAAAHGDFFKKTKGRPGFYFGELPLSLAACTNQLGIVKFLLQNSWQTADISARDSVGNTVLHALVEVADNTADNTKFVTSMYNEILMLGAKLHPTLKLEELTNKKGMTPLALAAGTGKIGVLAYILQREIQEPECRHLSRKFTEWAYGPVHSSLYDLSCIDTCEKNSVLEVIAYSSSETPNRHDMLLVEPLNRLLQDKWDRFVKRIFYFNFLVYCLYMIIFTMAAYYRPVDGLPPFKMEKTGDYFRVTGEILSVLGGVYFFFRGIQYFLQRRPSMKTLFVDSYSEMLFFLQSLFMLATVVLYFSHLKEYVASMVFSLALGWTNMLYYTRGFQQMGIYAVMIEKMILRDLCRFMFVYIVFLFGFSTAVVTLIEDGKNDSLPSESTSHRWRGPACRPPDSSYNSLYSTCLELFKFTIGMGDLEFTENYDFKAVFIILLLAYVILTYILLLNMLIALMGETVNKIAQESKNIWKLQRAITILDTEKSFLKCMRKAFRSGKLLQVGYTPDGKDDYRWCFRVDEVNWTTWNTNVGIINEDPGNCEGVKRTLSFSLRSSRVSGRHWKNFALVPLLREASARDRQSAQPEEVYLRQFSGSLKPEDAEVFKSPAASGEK
#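 Fluo-8 calcium influx in TRPV1-expressing cells, kinetic read (ex 480/em 520 nm). Compound added and read 3 min for agonist activity, followed by capsaicin at EC20 final and 2 min further read for enhancement.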
# ClpP mod: qHTS Assay for Activators of ClpP; ATP-dependent Clp protease proteolytic subunit (Bacillus subtilis (strain 168)), P80244; purified B. subtilis ClpP, FRET peptide cleavage, 20 min; Potency, µM (top dose mostly 57.5 µM), for the others: top-dose activity change, negative = active; actives 1.9% (n = 340,000); active = well fitted falling curve with a large enough effect; inconclusive = small, poorly fitted or top-dose-only effect; inactive = no such curve, though single readings can be large or run the other way; note: potency is the fitted concentration of half-maximal effect; the source files actives as falling curves though it sought activators and does not explain the sign; nearly all actives have a fitted effect of over 65% in size
#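 FRET quenching reversal measured ClpP activation: 10 microg/mL B. subtilis ClpP at pH 8 with the FRET-FV decapeptide, read at 430 nm after 320 nm excitation. The 20-min minus 0-min signal was scaled between DMSO/no-enzyme wells and ADEP (5.8 microM final).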
# KCNH2 WT inh: KCNH2 (human, wildtype) channel inhibition; Q12809; U2OS, BacMam KCNH2, thallium flux FluxOr; hits give low values; activity change, % at 1.84 µM; actives 0.37% (n = 340,000);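 active = maximum activity change below -70%; inconclusive = maximum activity change between -70% and -50%; inactive = maximum activity change above -50%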; note: % is set by controls: 0 for no effect and ±100 for the full control effect
#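 U2OS cells were transduced with wild-type KCNH2 virus (2.03 x 10^8 / mL) for 4 h at room temperature, then cultured overnight at 37 C. Thallium flux was read with FluxOr dye. Rate constants were normalized to DMSO controls.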
# KCNH2 3.1 block: blocks the human KCNH2 3.1 channel isoform; actives 0.95% (n = 340,000); U2OS KCNH2 3.1, thallium flux FluxOr; hits give low values; activity change, % (tested at about 1.8 µM);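 active = maximum activity change below -70%; inconclusive = maximum activity change from -70% to -50%; inactive = maximum activity change above -50%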;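 note: thallium influx rate constant from kinetic fluorescence after stimulation buffer; % is set by controls: 0 for no effect and ±100 for the full control effect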
#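 Measured as rate of thallium-driven FluxOr signal in transduced U2OS cells carrying the 3.1 channel, read kinetically for 2 min upon stimulation; values are rate constants scaled to DMSO control wells.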
# TRPV1 potentiator: human TRPV1 potentiation; potentiation, % at 8.33 µM; TRPV1-expressing cells, Fluo-8 calcium influx, capsaicin EC20 potentiation; actives 0.02% (n = 320,000); in the data active = potentiation above about 80%; inconclusive = between about 30% and that limit; note: 0% is about no effect
#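 Fluo-8 calcium influx in TRPV1-expressing cells, kinetic read (ex 480/em 520 nm). Compound added and read 3 min for agonist activity, followed by capsaicin at EC20 final and 2 min further read for enhancement.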
# Active calls of the source: *; u = inconclusive; x = not tested or not shown.
SMILES,p53 reactivator,TRPV1 agonist,ClpP mod,KCNH2 WT inh,KCNH2 3.1 block,TRPV1 potentiator
COc1ccc(/C=C(\C#N)c2nc(-c3cc(Cl)ccc3OC)cs2)cc1,x,x,0%,x,x,x
COc1ccc(CN2CC[C@H]3C=CC[C@@H](C(=O)NC4CCCCC4)[C@H]3C2=O)cc1OC,x,x,1%,x,x,x
CCOC(=O)COc1ccc(-c2nnc(-c3ccccc3)o2)cc1,4%,25,u,2,-5,-16
CCOC(=O)c1ccccc1Nc1nc2ccc(C)cc2n2nnnc12,x,x,-1%,x,x,x
COc1ccc(/C=N/NC(=O)CNC(=O)c2ccc3c(c2)OCCO3)cc1OC,-10%,-1,x,-11,2,-2
CC(C)Sc1nc2c(c(=O)[nH]c(=O)n2C)n1CCc1ccccc1,-3%,0,18µM*,3,3,4
COc1cccc(-n2cnc3sc4c(c3c2=O)CCC4)c1,-3%,9,32µM*,-10,-1,15
COC(=O)c1sc2nc(N3CCCCC3)c3c(c2c1N)CCCC3,0%,12,10µM*,27,-1,-15
Cn1cc(-c2ccc(C(=O)Nc3cccc(Oc4ccccc4)c3)c3occc23)cn1,x,x,22µM*,x,x,x
CCn1c(=O)cc(OCC(=O)NCCCN2CCC(C)CC2)c2ccccc21,-3%,-1,-10%,-23,-77*,-17
O=C(COc1ccc2ccc(=O)oc2c1)Nc1cccc(S(=O)(=O)N2CCCCC2)c1,-5%,-2,35µM*,9,0,-8
Cc1cccc(N2CCN(S(=O)(=O)c3cc(C(=O)Nc4ccc(Oc5ccccc5)cc4)ccc3F)CC2)c1C,x,x,0%,x,x,x
COCCNC(=O)c1ccc(N2CC3CC(C2)c2cccc(=O)n2C3)c(NC(=O)c2ccc(F)cc2)c1 (configuration not stated),13%,-7,0%,2,11,12
CNC(=O)c1cc2cc(OC)ccc2n1CCN(Cc1ccccc1)Cc1ccccc1,3%,u,22µM*,9,-75*,-15
CCCCNC(=O)Cn1c(SCc2ccccc2C)nc2ccncc21,x,x,-7%,x,x,x
CCOC(=O)C1=C(C)NC(C)=C(C(=O)OCC)C1C(=O)OCC(=O)NCc1ccccc1,-13%,x,3%,0,6,x
O=C(CSc1nnc(-c2cc(-c3cccs3)nc3ccccc23)o1)NC1CCCCC1,-1%,-1,u,2,-5,7
COCc1cc(=O)[nH]c2cc(NC(=O)C3CC3)c(C)cc12,-2%,3,20µM*,-8,-5,-8
COc1ccc(/C=C/C(=O)NCc2ccccn2)cc1OC,-3%,-10,x,-2,4,7
CC1=CC2C(C(O)CC3(C)C2CC(C)C32OCOC23COCO3)C2(C)C/C(=C\O)C(=O)C=C12 (configuration not stated),x,x,-1%,-5,x,x
Cc1ccc(C)c(NC(=O)c2nc(S(C)(=O)=O)ncc2N(Cc2ccc(C(C)(C)C)cc2)Cc2ccco2)c1,x,x,-2%,x,x,x
O=C(Cn1cc(SCc2cccc(Cl)c2)c2ccccc21)N1CCOCC1,28µM*,-2,1%,-3,-13,-2
O=C(COC(=O)C12CC3CC(CC(Br)(C3)C1)C2)NCc1ccco1,x,x,0%,x,x,x
CN1c2ccccc2C(O)=C(C(=S)Nc2ccc(F)c(Cl)c2)S1(=O)=O,-9%,-1,-11%,-255*,-9,21
Cc1cc(C)c2c(n1)SCC(=O)N2CC(=O)Nc1ccc(C)c(C)c1,11%,2,2%,2,-130*,5
Cn1c(=O)c2c(nc(NCC3CCCO3)n2Cc2ccccc2)n(C)c1=O (configuration not stated),9%,2,28µM*,1,5,-28

# Compound activity from PubChem BioAssay.
